From PubChem BioAssay (NCATS) come the findings set out here.

Assay [1] is described as follows: qHTS for Inhibitors of Ubiquitin-specific Protease USP2a Using CHOP2 as the Reporter: K633 Counterscreen (AID 652168). Further: series mostly up to about 57 µM. The essentials: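 Cell-free interference counterscreen without USP2a: compounds pinned into enzyme-free buffer (20 mM Tris pH 8, 2 mM beta-mercaptoethanol, 0.05% Chaps), then DiUb K48-4IQF substrate added (100 nM stock); fluorescence read kinetically, Ex 525/Em 598.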
A general note: Quantitative high-throughput screening tests each substance at several concentrations.

Assay [2] can be described thus: qHTS for Inhibitors of Ubiquitin-specific Protease USP2a Using CHOP2 as the Reporter: Cytotox Assay (AID 652170). Further: nearly all actives have a fitted effect of over 70% in size. Further: potency means the concentration at half of the fitted maximal effect. The essentials:
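HCT116 human colon cancer cells, 600 per well in DMEM with 10% FBS, exposed to compounds for 72 hr at 37 deg C. ATP measured by CellTiter-Glo luminescence, normalized to DMSO cells and no-cell background.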

Assay [3] concerns the target Ubiquitin carboxyl-terminal hydrolase 2 (Homo sapiens) (UniProt O75604). In words: qHTS for Inhibitors of Ubiquitin-specific Protease USP2a Using CHOP2 as the Reporter: K484 Substrate (AID 652173).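 Further: cleavage of internally quenched K48 di-ubiquitin substrate measured as rising fluorescence over time; nearly all actives have a fitted effect of over 70% in size.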 Further: potency means the concentration at half of the fitted maximal effect. A digest of the protocol: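 USP2 (dispensed at 5 nM) was pinned with compounds, then DiUb K48 internally quenched fluorescent substrate (dispensed at 100 nM) was added. The buffer was 20 mM Tris pH 8, 2 mM beta-mercaptoethanol and 0.05% CHAPS. Cleavage was read kinetically as rising fluorescence, Ex 525/Em 598.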

Assay [4] has as its target Tyrosine-protein kinase Yes (Homo sapiens) (UniProt P07947). In words: qHTS for small molecule inhibitors of Yes1 kinase: Primary Screen (AID 686947). Further: potency means the concentration at half of the fitted maximal effect; nearly all actives have a fitted effect of over 60% in size. A digest of the protocol:
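Yes1 (4 nM) preincubated 20 min with compound, then 60 min room-temperature reaction with 0.1 mM ATP and 0.3 mg/mL poly(E4Y) in pH 7.5 Tris, 10 mM MgCl2. ADP measured by ADP-Glo luminescence, normalised to enzyme/no-enzyme controls.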

Assay [5] is described as follows: qHTS for small molecule inhibitors of Yes1 kinase: Counter Assay (AID 686950).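 Further: no kinase present so only ADP-Glo detection of a fixed ADP amount is tested; luminescence from ADP-Glo reporting ADP in a fixed ATP and ADP mixture; series mostly up to about 77 µM.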 A digest of the protocol:
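Enzyme-free ADP-Glo interference check: compounds were preincubated 20 min in buffer, then an ATP/ADP mix (0.08 mM ATP, 0.02 mM ADP final) was added for 60 min at room temperature before two-step ADP-Glo luminescence detection.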

Inconclusive results are not listed. A call without a number means that no potency is given here. Activity calls are given as the source filed them. The call rests on the fitted dose curve; in most records, active means well fitted curve in the direction sought with a large enough effect; inconclusive means small, poorly fitted or top-dose-only effect, or another doubt; inactive means no such curve, though single readings can be large; an effect the other way counts as inactive or inconclusive.

Chain of Ubiquitin carboxyl-terminal hydrolase 2 (Homo sapiens) (O75604 whole entry, looked up): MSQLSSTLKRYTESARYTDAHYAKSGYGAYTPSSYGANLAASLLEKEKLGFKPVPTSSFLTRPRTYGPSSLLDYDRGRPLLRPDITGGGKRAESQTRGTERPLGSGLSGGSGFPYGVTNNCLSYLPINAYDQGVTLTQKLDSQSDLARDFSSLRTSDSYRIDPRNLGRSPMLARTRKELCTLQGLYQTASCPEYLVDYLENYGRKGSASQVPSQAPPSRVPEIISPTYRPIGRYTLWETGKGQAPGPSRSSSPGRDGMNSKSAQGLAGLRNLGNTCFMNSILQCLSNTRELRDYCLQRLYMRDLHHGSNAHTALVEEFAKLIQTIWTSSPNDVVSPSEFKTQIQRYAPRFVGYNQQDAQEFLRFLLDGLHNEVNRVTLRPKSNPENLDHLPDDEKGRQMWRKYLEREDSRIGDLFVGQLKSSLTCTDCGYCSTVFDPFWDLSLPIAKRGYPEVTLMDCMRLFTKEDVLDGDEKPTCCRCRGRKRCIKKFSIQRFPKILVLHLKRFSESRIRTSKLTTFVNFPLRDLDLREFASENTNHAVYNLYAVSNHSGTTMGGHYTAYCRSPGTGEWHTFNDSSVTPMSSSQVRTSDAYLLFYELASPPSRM
Chain of Tyrosine-protein kinase Yes (Homo sapiens) (P07947 whole entry, looked up): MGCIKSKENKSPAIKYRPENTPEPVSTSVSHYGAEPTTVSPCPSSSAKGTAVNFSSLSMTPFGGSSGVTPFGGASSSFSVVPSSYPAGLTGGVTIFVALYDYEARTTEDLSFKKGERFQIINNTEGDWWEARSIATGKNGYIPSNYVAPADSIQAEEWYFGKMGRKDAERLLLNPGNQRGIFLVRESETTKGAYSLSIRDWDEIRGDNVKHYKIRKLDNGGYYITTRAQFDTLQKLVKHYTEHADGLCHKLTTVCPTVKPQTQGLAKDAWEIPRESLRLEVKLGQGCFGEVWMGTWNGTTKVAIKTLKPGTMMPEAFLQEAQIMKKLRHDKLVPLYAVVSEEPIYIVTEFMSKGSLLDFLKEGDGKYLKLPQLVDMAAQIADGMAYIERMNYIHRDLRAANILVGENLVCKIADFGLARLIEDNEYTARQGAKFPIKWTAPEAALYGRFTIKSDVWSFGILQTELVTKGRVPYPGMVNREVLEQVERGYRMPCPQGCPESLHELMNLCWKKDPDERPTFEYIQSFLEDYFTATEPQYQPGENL

As for `CCC(=O)OC1CCC(C(=O)Nc2ccc([S+](=O)([O-])Nc3nccs3)cc2)CC1` (centres undefined), the outcome in assay [1] was inactive. The Potency entry in assay [2] and in assay [3] was “inactive” each time.

Consider `O=S(=O)(Nc1nccs1)c1ccc(Nc2nc(-c3ccc(Cl)c(Cl)c3)cs2)cc1`, for which, in assay [1], the call was inactive. Also, the Potency result in assay [2] was “inactive”. Besides, in assay [3], the Potency is 27.3 µM (active).

Consider `O=C(Nc1nc(-c2ccc(F)cc2)cs1)c1ccncc1NS(=O)(=O)c1ccc(F)cc1`, for which the outcome in assay [1] was inactive. The Potency result in assay [2] is “inactive”. The Potency in assay [3] is 4.85 µM (active).

In the case of `O=C1CCCc2cc(S(=O)(=O)Nc3cnccc3C(=O)Nc3nc(-c4ccccc4)cs3)ccc2N1`, the compound was classed as inactive in assay [1]. The Potency result in assay [2] is “inactive”. Besides, the Potency in assay [3] was 7.69 µM (active).

`Cc1ccc(S(=O)(=O)Nc2cnccc2C(=O)Nc2nc(-c3ccccc3Cl)cs2)cc1`: the call in assay [1] was inactive. In addition, the Potency in assay [3] is 1.72 µM (active).

For the compound `N#Cc1ccc(S(=O)(=O)Nc2cnccc2C(=O)Nc2nc(-c3ccccc3)cs2)cc1`, the call in assay [1] was inactive. The Potency result in assay [2] is “inactive”. For the same compound, the Potency in assay [3] was 2.43 µM (active).

Consider `Cc1ccc(S(=O)(=O)Nc2cnccc2C(=O)Nc2nc(-c3cc(Br)cs3)cs2)cc1`, for which the result in assay [1] was inactive. For the same compound, the Potency in assay [3] was 2.17 µM (active).

With `Cn1cnc(S(=O)(=O)Nc2cnccc2C(=O)Nc2nc(-c3ccccc3)cs2)c1`, in assay [1], the call was inactive. The Potency result in assay [2] is “inactive”. Besides, the Potency in assay [3] was 19.3 µM (active).

Turning to `COc1ccc(C(=O)Nc2nc(-c3ccccc3)cs2)c(NS(=O)(=O)c2ccc(C)cc2)c1`, the result in assay [1] was inactive. For the same compound, the Potency in assay [2] was 13.2 µM (active); in assay [3], 1.37 µM (active).

As for `Cc1ccccc1S(=O)(=O)Nc1cnccc1C(=O)Nc1nc(-c2ccccc2)cs1`, the outcome in assay [1] was inactive. In addition, the Potency in assay [2] was 18.7 µM (active); in assay [3], 2.43 µM (active).

In the case of `Nc1ccc(S(=O)(=O)Nc2cnccc2C(=O)Nc2nc(-c3ccccc3)cs2)cc1`, the result in assay [1] was inactive. The Potency result in assay [2] is “inactive”. Moreover, the Potency in assay [3] was 17.2 µM (active).

Consider `Cc1cccc(S(=O)(=O)Nc2cnccc2C(=O)Nc2nc(-c3ccccc3)cs2)c1`, for which, in assay [1], the outcome was inactive. Besides, in assay [3], the Potency was 2.73 µM (active).

As to `Cc1ccc(S(=O)(=O)Nc2cnccc2C(=O)Nc2ccc(-c3nn[nH]n3)cc2)cc1`, the outcome in assay [1] was inactive. Moreover, the Potency result in assay [2] is “inactive”. The Potency in assay [3] is 8.63 µM (active).

In the case of `O=C(Nc1ccc(S(=O)(=O)Nc2nccs2)cc1)c1ccc(-c2ccccc2)cc1`, the call in assay [1] was inactive. In assay [2], the Potency result is “inactive”. Further, the Potency in assay [3] was 24.3 µM (active).

Take `CCN(CC)C(=O)C1CCC(C(=O)Nc2ccc([S+](=O)([O-])Nc3nccs3)cc2)CC1` (centres undefined): the outcome in assay [1] was inactive. Moreover, the Potency result in assay [2] and in assay [3] was “inactive” throughout.

For `O=C(Nc1nc(-c2ccccc2)cs1)c1ccncc1NS(=O)(=O)c1ccc(F)cc1`, in assay [1], the outcome was inactive. In addition, in assay [2], the Potency entry was “inactive”. The Potency in assay [3] was 3.06 µM (active).

As to `O=C(Nc1nc(-c2ccccc2)cs1)c1ccncc1NS(=O)(=O)c1c(F)cc(F)cc1F`, in assay [1], the result was inactive. Also, in assay [2], the Potency result is “inactive”. The Potency in assay [3] was 3.43 µM (active).

For `O=C(Nc1nc(-c2ccccc2)cs1)c1ccncc1NS(=O)(=O)c1ccc(F)cc1F`, in assay [1], the result was inactive. The Potency entry in assay [2] is “inactive”. In addition, the Potency in assay [3] is 3.06 µM (active).

As for `COc1ccc(S(=O)(=O)Nc2cnccc2C(=O)Nc2nc(-c3ccccc3)cs2)cc1`, in assay [1], the call was inactive. Moreover, the Potency entry in assay [2] was “inactive”. In addition, in assay [3], the Potency was 3.85 µM (active).

For `Cc1ccc(S(=O)(=O)Nc2cnccc2C(=O)Nc2ccc3ccccc3c2)cc1`, the compound was classed as inactive in assay [1]. Further, the Potency in assay [3] was 6.11 µM (active).

On to `COc1cccc(-c2csc(NC(=O)c3ccncc3NS(=O)(=O)c3ccc(C)cc3)n2)c1`, for which the result in assay [1] was inactive. In addition, the Potency in assay [3] was 1.72 µM (active).

As to `N#Cc1cnc(NS(=O)(=O)c2ccc(NC(=O)Cc3ccc(F)c(Cl)c3)cc2)s1`, in assay [1], the call was inactive. In addition, the Potency result in assay [2] was “inactive”. In addition, the Potency in assay [3] was 15.3 µM (active).

For `COc1ccccc1S(=O)(=O)Nc1cnccc1C(=O)Nc1nc(-c2ccccc2)cs1`, the compound was classed as inactive in assay [1]. In addition, in assay [2], the Potency entry was “inactive”. In assay [3], the Potency was 13.7 µM (active).

With `CCCOC1CCC(C(=O)Nc2ccc([S+](=O)([O-])Nc3nccs3)cc2)CC1` (centres undefined), the result in assay [1] was inactive. In addition, the Potency result in assay [2] and in assay [3] was “inactive” each time.

Turning to `O=C(Nc1nc(-c2ccccc2)cs1)c1ccncc1NS(=O)(=O)c1cccs1`, the call in assay [1] was inactive. Also, the Potency result in assay [2] was “inactive”. In addition, the Potency in assay [3] is 3.43 µM (active).

Regarding `O=C(Nc1nc(-c2ccccc2)cs1)c1ccncc1NS(=O)(=O)c1ccccc1F`, the compound was called inactive in assay [1]. In addition, the Potency result in assay [2] is “inactive”. For the same compound, the Potency in assay [3] is 2.43 µM (active).

Regarding `O=C(Nc1nc(-c2ccccc2)cs1)c1ccncc1NS(=O)(=O)c1ccc(Cl)cc1`, the result in assay [1] was inactive. The Potency result in assay [2] is “inactive”. For the same compound, the Potency in assay [3] was 1.53 µM (active).

`Cc1ccc(S(=O)(=O)Nc2cnccc2C(=O)Nc2nc(-c3cccc(Cl)c3)cs2)cc1`: in assay [1], the outcome was inactive. Besides, the Potency in assay [2] is 23.5 µM (active); in assay [3], 2.17 µM (active).

Consider `O=C(Nc1nc(-c2ccccc2)cs1)c1ccncc1NS(=O)(=O)c1ccc(C(F)(F)F)cc1`, for which the outcome in assay [1] was inactive. The Potency result in assay [2] was “inactive”. Further, the Potency in assay [3] is 3.06 µM (active).

Regarding `CCn1c(-c2nonc2N)nc2c(C#CC(C)(C)O)nc(OCCNC)cc21`, the Potency in assay [4] is 8.23 µM (active). The result in assay [5] was inactive.
